FLuc inh – blocks purified firefly luciferase enzyme activity; P08659; purified P. pyralis luciferase, luminescence, biochemical; Potency, µM (top dose mostly 115 µM), usual class: inhibitors; hit rate 2.5% among 76,000; AID 1347043; note: nearly all actives have a fitted effect of over 65% in size
Target sequence (P08659 whole entry, looked up): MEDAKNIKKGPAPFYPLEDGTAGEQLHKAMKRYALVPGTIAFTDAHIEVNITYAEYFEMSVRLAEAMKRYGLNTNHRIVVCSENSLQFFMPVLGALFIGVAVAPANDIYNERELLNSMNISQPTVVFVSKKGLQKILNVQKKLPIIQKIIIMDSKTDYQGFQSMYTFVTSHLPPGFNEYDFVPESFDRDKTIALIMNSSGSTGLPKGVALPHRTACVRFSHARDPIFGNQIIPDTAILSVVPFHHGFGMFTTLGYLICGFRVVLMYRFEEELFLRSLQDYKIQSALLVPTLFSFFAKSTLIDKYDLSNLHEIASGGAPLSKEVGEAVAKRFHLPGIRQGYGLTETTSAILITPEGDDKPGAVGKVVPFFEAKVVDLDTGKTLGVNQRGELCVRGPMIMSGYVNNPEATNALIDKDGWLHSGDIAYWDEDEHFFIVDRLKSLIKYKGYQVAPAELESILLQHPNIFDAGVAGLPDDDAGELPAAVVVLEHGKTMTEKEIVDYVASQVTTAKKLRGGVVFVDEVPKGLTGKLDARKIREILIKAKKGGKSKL
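Luminescence read by CCD imager after adding enzyme (10nM final) to wells holding compound, titrated in qHTS. Substrates 10uM each D-luciferin and ATP; buffer 50mM Tris acetate pH 7.5, 10mM Mg acetate, Tween-20, BSA.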
hNpr1 antagonist – antagonists of human natriuretic peptide receptor Npr1. hit rate 1.6% among 76,000. Potency, µM (series often up to 46.3 µM), inactives show at the top dose activity change, negative = inhibition, hits mostly inhibitors. P16066. HEK293 hNpr1 GloSensor cGMP, ANP-stimulated luminescence; calls by dose curve; note: nearly all actives have a fitted effect of over 60% in size
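HEK293 cells stably expressing human Npr1 and cGMP GloSensor pGS-40F, loaded 2 h with 2% GloSensor reagent, given compound 30 min at room temperature. Luminescence read before and 20 min after 0.1 nM hNppA.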
3T3 cytotox – NIH 3T3 cell cytotoxicity; AID 1345082; Potency, µM (top dose mostly 96.7 µM), inactives show at the highest dose activity change, negative = cytotoxicity, hits mostly inhibitors; hit rate 4.3% among 94,000; NIH 3T3 viability, CellTiter-Glo ATP luminescence, 48-72 h; note: nearly all actives have a fitted effect of over 55% in size
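Luminescent ATP readout (CellTiter-Glo, 10 min RT) after 48 or 72 hr compound exposure of NIH 3T3 cells seeded at 400 cells/well in 1536-well format; quantitative HTS.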
HEK cytotox – HEK 293 cell cytotoxicity | Potency, µM (highest dose often 115 µM), for the others: top-dose activity change, negative = cytotoxicity, usual class: inhibitors | hit rate 6.6% among 94,000 | HEK 293 viability, ATP luminescence (CellTiter-Glo), 48-72 h; note: nearly all actives have a fitted effect of over 60% in size
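HEK 293 cells at 250 cells/well were exposed to compounds by pintool transfer for 48 or 72 hr at 37 degree Celsius, 5% CO2. Viability was read as ATP-coupled luminescence with CellTiter-Glo after 10 min at room temperature.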
Starred values were filed as active, the others as inactive; i = inactive; ? = inconclusive; . = no result shown; [ ] = dose if it differs, or a comment. This is a sample that favours compounds with a hit; in the whole collection about 11% have one here. Unless noted, calls come from the whole dose curve; as a rule, active = well fitted curve in the direction sought with a large enough effect; inconclusive = small, poorly fitted or top-dose-only effect, or another doubt; inactive = no such curve, though single readings can be large; an effect the other way counts as inactive or inconclusive. % is set by controls: 0 for no effect and ±100 for the full control effect; potency is the fitted concentration of half-maximal effect.

SMILES	FLuc inh	hNpr1 antagonist	3T3 cytotox	HEK cytotox
Cc1ccccc1S(=O)(=O)N1[C@H]2CC[C@@H]1c1cnc(-c3ccc(F)cc3)nc1C2	i	?	?	28µM*
O=C(O)C1CN(Cc2ccoc2)CCN(C(=O)Cc2ccccc2)C1 (stereo not drawn)	i	-6%	-13%	-4%
C#C[C@H]1CN2CC[C@H]1C[C@@H]2CNC(=O)c1ccc2ccccc2c1	i	-2%[70.6 µM]	?	?
CN1CCc2c([nH]c3ccccc23)C12CCNCC2	i	-1%	?	89µM*
Cc1ccnc(N2CC3CCC(C2)N3CC(F)(F)F)c1[N+](=O)[O-]	.	.	-19%	?
CCOC(=O)[C@H]1CN(C(=O)CCc2ccccc2)[C@]2(C)C(=O)N(CCOC)c3ccccc3[C@H]12	.	.	-18%[46.1 µM]	?
O=C(Cc1ccc(Cl)cc1)N1CCCN(CCn2nc3n(c2=O)CCCC3)CC1	.	.	-7%	0%
Nc1ncccc1CN1C[C@H](c2ccc3c(c2)OCO3)[C@@H]2[C@H]1C1CCN2CC1	i	-1%	-9%	0%
CN1CCN(C(=O)Cc2c[nH]c3ncc(-c4ccsc4)cc23)CC1	?	7%[70.6 µM]	89µM*	-10%[172 µM]
Cn1nc(-c2ccc3ccccc3c2)cc1[C@H]1CN2CC[C@H]1C[C@@H]2CNS(=O)(=O)c1cccs1	?	-4%	20µM*	?
Cc1nc(-c2ccccc2)cc([C@H]2CN3CC[C@H]2C[C@@H]3CNC(=O)NC(C)C)n1	i	-7%[70.6 µM]	?	?
CSc1ccc(-c2ccc(=O)n3c2[C@@H]2C[C@@H](CN(S(=O)(=O)c4cccs4)C2)C3)cc1	i	-2%	-7%	?
Cn1nc(-c2ccc3ccccc3c2)cc1[C@H]1CN2CC[C@H]1C[C@@H]2COC(=O)Nc1cccc(C(F)(F)F)c1	i	4%	?	79µM*
CCOC(=O)[C@H]1CN(C(=O)/C=C/c2ccccc2)[C@]2(C)C(=O)Nc3ccccc3[C@H]12	.	.	-27%[46.1 µM]	?
CO[C@@H]1CNC2Cc3c(oc4ccccc34)C1C2 (stereo partly drawn)	.	.	-20%	?
COc1ccccc1-c1cc([C@H]2CN3CC[C@H]2C[C@@H]3COC(=O)Nc2cccc(C(C)=O)c2)nc(C)n1	i	-11%	?	89µM*
COc1ccc(-c2cc([C@H]3CN4CC[C@H]3C[C@@H]4COC(=O)Nc3ccc(C(C)C)cc3)n(C)n2)cc1OC	i	0%	?	?
CC[C@H]1CN2CC[C@H]1C[C@@H]2CNS(=O)(=O)c1ccc(C)cc1	i	2%[70.6 µM]	-11%[174 µM]	-8%[172 µM]
CSCC(=O)Nc1ccc(=O)n2c1[C@@H]1C[C@@H](CN(C(=O)c3ccc(F)cc3)C1)C2	i	-2%[70.6 µM]	-9%[174 µM]	3%[172 µM]
CN1CCN(C(=O)Cc2c[nH]c3ncc(-c4ccc5c(c4)OCO5)cc23)CC1	22µM*	-1%[70.6 µM]	?	?
CC(C)CN1Cc2ccccc2-n2ccnc2C12CCN(C(=O)c1ccco1)CC2	i	-15%	?	45µM*
O=C(Cc1cccc(Cl)c1)N1CCCN(CCn2nc3n(c2=O)CCCC3)CC1	.	.	i	4%
Cc1nc(-c2ccc(C(F)(F)F)cc2)cc([C@H]2CN3CC[C@H]2C[C@@H]3CNS(C)(=O)=O)n1	i	1%	40µM*	?
Cc1nc(-c2cccs2)cc([C@H]2CN3CC[C@H]2C[C@@H]3COC(=O)NC2CCCCC2)n1	i	2%	45µM*	45µM*
COc1cc2c(cc1Oc1ccccc1)NC(=O)C21CCN(C(=O)c2ccnn2C)CC1	i	?	?	71µM*
SMILES	FLuc inh	hNpr1 antagonist	3T3 cytotox	HEK cytotox
CCS(=O)(=O)N1[C@H]2CC[C@@H]1c1cnc(-c3ccc(F)cc3)nc1C2	i	?	-30%	40µM*
O=S(=O)(NC[C@H]1C[C@@H]2CCN1C[C@@H]2CN1CCCCC1)c1ccccc1	i	8%[70.6 µM]	-16%[174 µM]	?
CCn1cc(CN2CCN(C(=O)Cc3c(C)noc3C)CC2)ccc1=O	i	-3%	-21%	?
Cc1nc(-c2ccccc2)cc([C@H]2CN3CC[C@H]2C[C@@H]3CNS(C)(=O)=O)n1	i	-9%[70.6 µM]	?	-21%[172 µM]
CCn1ccc(C(=O)N2CCC3(CC2)c2nccn2-c2ccccc2CN3CC(C)C)n1	i	4%	?	45µM*
CN1CCN(C(=O)Cc2c[nH]c3ncc(-c4cccc(O)c4)cc23)CC1	?	4%[70.6 µM]	89µM*	-7%[172 µM]
Cn1cc(CNCC2(CO)C[C@@H](O)[C@@H](O)C2)c2ccccc21 (stereo partly drawn)	i	-3%[70.6 µM]	1%[138 µM]	-4%[172 µM]
CCOC(=O)[C@H]1CN(C(=O)OCC)[C@]2(C)C(=O)N(C)c3ccccc3[C@H]12	.	.	-16%	?
Cn1nc(C2CCCCC2)cc1[C@H]1CN2CC[C@H]1C[C@@H]2CN	i	1%[70.6 µM]	?	100µM*
Cc1nc(-c2ccco2)cc([C@H]2CN3CC[C@H]2C[C@@H]3CNC(=O)Nc2ccccc2)n1	i	-11%[70.6 µM]	?	89µM*
Cn1cc(-c2cnc3[nH]cc(CC(=O)N4CCN(Cc5ccccc5)CC4)c3c2)cn1	?	-8%[70.6 µM]	40µM*	?
CC(C)NC(=O)[C@H]1CN2CC[C@H]1C[C@@H]2Cn1cc(CO)nn1	i	4%[70.6 µM]	-2%[174 µM]	-1%[172 µM]
COc1ccccc1CNC(=O)[C@H]1CN2CC[C@H]1C[C@@H]2Cn1cc(-c2ccccc2)nn1	i	1%[70.6 µM]	-23%[174 µM]	-1%[172 µM]
CC[C@H]1CN2CC[C@H]1C[C@@H]2CNCc1ccc(OC)cc1	i	-4%[70.6 µM]	-24%[230 µM]	?
COc1ccc(-c2cc([C@H]3CN4CC[C@H]3C[C@@H]4CNC(=O)c3cccs3)nc(C)n2)cc1OC	i	0%	?	?
O=C(c1cnccn1)N1C[C@@H]2C[C@H](C1)c1ccc(-c3cccc(C(F)(F)F)c3)c(=O)n1C2	i	6%	-5%	-12%
Cc1nc(-c2cccs2)cc([C@H]2CN3CC[C@H]2C[C@@H]3CNC(=O)c2ccc(C(F)(F)F)cc2)n1	i	-5%	?	?
CCOC(=O)[C@@H]1[C@H]2c3ccccc3N(CCOC)C(=O)[C@H]2N(C(=O)CC(C)C)[C@@H]1c1ccccc1	.	.	?	40µM*
CCCNC(=O)OC[C@H]1C[C@@H]2CCN1C[C@@H]2c1cc(-c2cccs2)nc(C)n1	i	0%[70.6 µM]	?	112µM*
C#C[C@H]1CN2CC[C@H]1C[C@@H]2CNC(=O)c1ccc(-c2ccccc2)cc1	i	1%[70.6 µM]	112µM*	89µM*
COc1cc2c(cc1Oc1ccccc1)NC(=O)C21CCN(Cc2ccccn2)CC1	i	-17%[70.6 µM]	?	56µM*

Screens (PubChem)
